MazF activator: activators of E. coli MazEF toxin-antitoxin RNase, primary screen, biochemical, fluorescence, uHTS | 350,000 tested, 0.32% active | activation, % at 20 µM | FAM/BHQ RNA-DNA oligo cleavage fluorescence, 5 h | AID 504720, 2011; in the data active = activation above about 50%
Target sequence (P0AE70 whole entry, looked up): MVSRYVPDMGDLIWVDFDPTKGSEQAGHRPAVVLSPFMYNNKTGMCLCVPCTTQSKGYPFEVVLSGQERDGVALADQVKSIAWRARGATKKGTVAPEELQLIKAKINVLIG
CCHF vOTU inh: CCHFV vOTU protease inhibitors, primary screen, biochemical, Pep-AMC substrate, fluorescence; Crimean-Congo hemorrhagic fever virus L polyprotein viral ovarian tumor (vOTU) protease …; inhibition, % at 11.5 µM; 370,000 tested, 0.55% active
GDH-TPI inh: GDH-TPI coupling enzyme inhibitors, primary screen, artefact control for M. tuberculosis FBA inhibitor project, biochemical, absorbance, full deck; GDH-TPI coupled enzyme counterscreen, NADH absorbance; inhibition, % at 4.8 µM; 360,000 tested, 1.2% active
Mtb bLac sens: beta-lactam sensitization of Mtb H37Rv, H37Rv | M. tuberculosis H37Rv growth with meropenem, percent inhibition | inhibition, % at 25 µM | 330,000 tested, 0.27% active | AID 434955, 2010; call rule not given here;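 also: growth measured after seven days incubation then overnight dye step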
Mtb FBA inh: Mtb FBA enzyme inhibitors, primary screen, biochemical, fluorescence, strain H37Rv. 360,000 tested, 2.3% active. inhibition, % at 1 µM. purified M. tuberculosis FBA, fluorescence read-out. Fructose-bisphosphate aldolase (Mycobacterium tuberculosis (strain ATCC 25618 / H37Rv)), …; in the data active = inhibition above about 27%
Target sequence (P9WQA3 whole entry, looked up): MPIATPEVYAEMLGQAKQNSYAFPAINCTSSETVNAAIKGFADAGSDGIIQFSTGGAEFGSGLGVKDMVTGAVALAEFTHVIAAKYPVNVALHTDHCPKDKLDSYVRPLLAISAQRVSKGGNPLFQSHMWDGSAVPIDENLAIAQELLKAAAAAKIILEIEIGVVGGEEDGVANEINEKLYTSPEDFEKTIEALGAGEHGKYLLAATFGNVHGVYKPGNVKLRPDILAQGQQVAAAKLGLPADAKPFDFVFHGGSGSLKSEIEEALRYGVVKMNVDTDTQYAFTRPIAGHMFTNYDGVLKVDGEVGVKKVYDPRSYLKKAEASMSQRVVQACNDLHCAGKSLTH
Each line names hits and unclear results; the compound was inactive in the other large screens. An excerpt weighted towards active compounds, which were near 4% of everything screened. Rule as the data show it, unless noted: active = inhibition above about 30%; inactive = the rest.

CC(=O)O[C@H]1CC(C)(C)C(=C=C/C(C)=C/C=C/C(C)=C/C=C/C=C(C)/C=C/C=C(\C)C(=O)C[C@@]23O[C@]2(C)C[C@@H](O)CC3(C)C)[C@](C)(O)C1	none (no result: CCHF vOTU inh, GDH-TPI inh, Mtb FBA inh)
COc1cc(-c2cc(C(=O)OCC(=O)NC3CC3)c3ccccc3n2)cc(OC)c1OC	none
O=C(CSc1nc2ccccc2c(=O)n1-c1ccc(Cl)cc1)NNC(=S)Nc1ccccc1	none (no result: MazF activator, GDH-TPI inh, Mtb bLac sens, Mtb FBA inh)
COC(=O)C1=CNC=C(C(=O)OC)C1c1ccc(C(=O)OC)cc1	Mtb FBA inh 115
CC(=O)c1ccc(S(=O)(=O)N(CCCO)Cc2cc3cc4c(cc3[nH]c2=O)OCCO4)cc1	none
CN1CCc2c(sc3c2c(=O)n(-c2ccc(Cl)cc2)c2nncn32)C1	none
NC(=O)c1c(NC(=O)C2COc3ccccc3O2)sc2c1CCN(Cc1ccccc1)C2 (centres undefined)	MazF activator 258
COC(=O)[C@]12C[C@H](CC(=O)NCc3cccs3)C(=O)N(Cc3ccc(Cl)cc3Cl)C1=C[C@H](C(C)(C)C)O[C@@H]2C	none (no result: MazF activator, GDH-TPI inh, Mtb bLac sens, Mtb FBA inh)
CC(=O)Nc1ccc2nc(NC(=O)COc3ccccc3C)sc2c1	none
CCCOc1ccc(/C(O)=C2/C(=O)C(=O)N(CCOC)C2c2cccnc2)cc1 (centres undefined)	none (no result: MazF activator, GDH-TPI inh, Mtb FBA inh)
Cc1ccc2nc(NCCc3ccc(Cl)cc3)c3nncn3c2c1	MazF activator 80
COC(=O)[C@]12C[C@H](CC(=O)NCc3ccc(C)o3)C(=O)N(CCc3ccc(OC)c(OC)c3)C1=C[C@H](C(C)C)O[C@@H]2C1CC1	none (no result: MazF activator, GDH-TPI inh, Mtb bLac sens, Mtb FBA inh)
Cc1ccc(NCc2ccc(C)s2)cc1	none (no result: MazF activator, CCHF vOTU inh, GDH-TPI inh, Mtb FBA inh)
CC1=C([N+](=O)[O-])C(c2ccccc2Cl)NC(=O)N1C (centres undefined)	none
O=C(NCCc1c[nH]c2ccccc12)OCc1cn(-c2ccc(F)cc2)nn1	none (no result: MazF activator, GDH-TPI inh, Mtb bLac sens, Mtb FBA inh)
COc1ccc(-c2cn3cccnc3n2)cc1NC(=O)C(C)C	GDH-TPI inh 34 (no result: MazF activator)
CC1(CC(=O)N/N=C/c2ccc(-c3ccc(C(=O)O)cc3)o2)OCCO1	GDH-TPI inh 60
COC[C@H]1CCCN1c1ccc2c(c1)O[C@H](C)CCN(C1CC1)S2(=O)=O	none (no result: MazF activator, GDH-TPI inh, Mtb bLac sens, Mtb FBA inh)
COC(=O)C1CN(Cc2cn(CCC3OCCO3)nn2)CCS(=O)(=O)N1Cc1ccc(Cl)cc1 (centres undefined)	none (no result: MazF activator, GDH-TPI inh, Mtb bLac sens, Mtb FBA inh)
COc1ccc(CCNc2oc(-c3ccc(OC)c(OC)c3)nc2P(=O)(OC)OC)cc1OC	Mtb FBA inh 165.3
N#C/C(=C\c1ccc(F)cc1)C(=O)Nc1ccccn1	none
CCOC(=O)C(=CNc1ccccc1N1CCOCC1)C(=O)OCC	GDH-TPI inh 50.3
O=S1(=O)c2ccc(Br)cc2OC[C@@H](Cc2ccccc2)N1Cc1cn(Cc2ccc(Cl)cc2)nn1	none (no result: MazF activator, GDH-TPI inh, Mtb bLac sens, Mtb FBA inh)
COc1ccc2nc(NC(=O)c3ccc(NS(=O)(=O)c4cccs4)cc3)sc2c1	GDH-TPI inh 40
Cc1ccc(/C=N/NC(=O)c2nnn(-c3nonc3N)c2-c2cccs2)cc1	none
CCOC(=O)c1cc(C)[nH]c(=O)c1C#N	Mtb FBA inh 161
CCOC(=O)Cn1cc(CN2CCS(=O)(=O)N(Cc3ccccc3)C(C(=O)OC)C2)nn1 (centres undefined)	none (no result: MazF activator, GDH-TPI inh, Mtb bLac sens, Mtb FBA inh)
COC[C@H]1CCCN1c1ccc2c(c1)O[C@H]1CCN(C1)S2(=O)=O	none (no result: MazF activator, GDH-TPI inh, Mtb bLac sens, Mtb FBA inh)
CN1CCc2cc3c(c4c2[C@H]1[C@H](O)c1ccccc1-4)OCO3	CCHF vOTU inh 37.4
COc1ccc(OC)c(S(=O)(=O)N2CCCCC2C(=O)N2CCN(c3ccccc3F)CC2)c1 (centres undefined)	none (no result: MazF activator, GDH-TPI inh, Mtb bLac sens, Mtb FBA inh)
O=C(NC1CC1)c1cc(-c2ccco2)nc2ccccc12	Mtb FBA inh 63 (no result: CCHF vOTU inh, Mtb bLac sens)
CC(C)c1ccc(S(=O)(=O)/N=C2\C=C(NS(=O)(=O)c3ccccc3)C(=O)c3ccccc32)cc1	CCHF vOTU inh 68
COc1ccc(CC(=O)Nc2ccc(C)cc2S(=O)(=O)N2CCOCC2)cc1OC	none (no result: MazF activator, GDH-TPI inh, Mtb bLac sens, Mtb FBA inh)
CCCCCCCCn1ccc(=N)cc1	none
CC[C@@H](CO)NC(=O)[C@@H]1C=C2c3cccc4[nH]cc(c34)C[C@H]2N(C)C1	Mtb FBA inh 128 (no result: Mtb bLac sens)
COc1cc(C=NNC(=O)c2ccccc2-n2cccc2)ccc1O	none
CC1(C)CC(=O)C=C(c2ccc3c(c2)OCO3)C1	GDH-TPI inh 33
COC(=O)c1nc(C(=O)OC)c(C(=O)OC)nc1C(=O)OC	none
Cc1oc2cc3oc(=O)c(CCC(=O)NCCC(=O)O)c(C)c3cc2c1C	none
O=C(Nc1ccc([N+](=O)[O-])cc1)C1COc2ccccc2O1 (centres undefined)	none
CN(CCCOC(=O)CC1C=CCC1)C1CN(Cc2cn(Cc3ccccc3Cl)nn2)S(=O)(=O)C1 (centres undefined)	none (no result: MazF activator, GDH-TPI inh, Mtb bLac sens, Mtb FBA inh)
COc1ccc(-c2cc(C(F)(F)F)nc(SCC(N)=O)n2)cc1	Mtb FBA inh 114.2
O=C(NNC(=O)c1ccccc1O)c1cccc(Br)c1	GDH-TPI inh 31
N#Cc1nc(-c2ccco2)oc1N1CCCC1	Mtb FBA inh 189.5
CC(=O)C1=C(O)C(=O)N(Cc2ccccc2)C1c1cccs1 (centres undefined)	GDH-TPI inh 31
Cc1cc(C(=O)O)ccc1-c1ccc(CO)o1	Mtb FBA inh 161
COC(=O)[C@]12C[C@H](CC(=O)NCC3CCCCC3)C(=O)N(Cc3ccc(Cl)cc3Cl)C1=C[C@H](C(C)(C)C)O[C@@H]2C	none (no result: MazF activator, GDH-TPI inh, Mtb bLac sens, Mtb FBA inh)
O=C1CCCC2=C1C(c1ccncc1)n1c(nc3ccccc31)N2 (centres undefined)	Mtb FBA inh active
Cc1ccc(/C(O)=C2/C(=O)C(=O)N(CCN3CCOCC3)C2c2cccnc2)cc1 (centres undefined)	GDH-TPI inh 33
CCCC[C@@H]1C(=O)N2N=Cc3cc4ccccc4cc3[C@H]2N2N=Cc3cc4ccccc4cc3[C@@H]12	none (no result: MazF activator, GDH-TPI inh, Mtb bLac sens, Mtb FBA inh)
CCN(CC)Cc1c(O)ccc2c(=O)c(-c3ccccc3OC)coc12	Mtb FBA inh 116
C[C@H]1COc2cc(Br)ccc2S(=O)(=O)N1Cc1cn(Cc2ccc(C(F)(F)F)cc2)nn1	none (no result: MazF activator, GDH-TPI inh, Mtb bLac sens, Mtb FBA inh)
CNc1ccc(/C=C\CCCO)cn1	Mtb FBA inh 115 (no result: MazF activator, Mtb bLac sens)
S=C1Cc2ccccc2N1	CCHF vOTU inh 100 (no result: Mtb bLac sens)
CCOc1ccc(C2/C(=C(\O)c3ccc4c(c3)OCCO4)C(=O)C(=O)N2CCN2CCOCC2)cc1OC (centres undefined)	GDH-TPI inh 34
CC(C)CNC(=O)CCc1nc(-c2ccccc2)no1	none
CCOC(=O)Cn1cc(CN2CCS(=O)(=O)N(Cc3ccc(C)cc3)C(C(=O)OC)C2)nn1 (centres undefined)	none (no result: MazF activator, GDH-TPI inh, Mtb bLac sens, Mtb FBA inh)
O=C(NC1CC1)c1cc2c(s1)-c1ccccc1OC2	Mtb FBA inh active
COc1ccccc1C1C=C(c2ccc(Cl)cc2)Nc2nc(NS(C)(=O)=O)nn21 (centres undefined)	none (no result: MazF activator, CCHF vOTU inh, GDH-TPI inh, Mtb FBA inh)
CN(C)c1ccc(NC(=O)C2C3C=CC(C3)C2C(=O)O)cc1 (centres undefined)	CCHF vOTU inh 78.4
Cc1ccc(C(=O)N/N=C\c2cccn2C)cn1	GDH-TPI inh 54
COc1ccccc1-c1cccc2c3c([nH]c12)[C@@H]1C[C@H]2[C@@H](CN1CC3)[C@H](C)ON2C	none (no result: MazF activator, GDH-TPI inh, Mtb bLac sens, Mtb FBA inh)
Cc1nc(N2CCC(C)CC2)c2c(C)c(C(=O)Nc3ccc4c(c3)OCCO4)sc2n1	none
N#Cc1cc(F)cc(OC[C@@H](O)CN2CCC(C(O)(c3ccccc3)c3ccccc3)CC2)c1	none (no result: MazF activator, GDH-TPI inh, Mtb bLac sens, Mtb FBA inh)
